Source: PubChem
IMPase inh: IMPase inhibition in cells. CHO-M1 cells, IP1 accumulation, HTRF TR-FRET ratio. inhibition (IP1 accumulation), % at 46.1 µM. 120,000 tested, under 10 active. AID 901; active means well fitted curve in the direction sought with a large enough effect in the signal ratio, not every such curve was filed as active; inconclusive means small, poorly fitted or top-dose-only effect, or a change in a side signal; inactive means no such curve, though single readings can be large or run the other way; the % refers to the signal ratio;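 further: cells stimulated with carbachol in lithium chloride buffer; plate controls were DMSO basal wells for no effect and reference inhibitor wells for full effect; higher means more IMPase inhibition seen as more IP1 and lower FRET ratio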
Target sequence (P97697 whole entry, looked up): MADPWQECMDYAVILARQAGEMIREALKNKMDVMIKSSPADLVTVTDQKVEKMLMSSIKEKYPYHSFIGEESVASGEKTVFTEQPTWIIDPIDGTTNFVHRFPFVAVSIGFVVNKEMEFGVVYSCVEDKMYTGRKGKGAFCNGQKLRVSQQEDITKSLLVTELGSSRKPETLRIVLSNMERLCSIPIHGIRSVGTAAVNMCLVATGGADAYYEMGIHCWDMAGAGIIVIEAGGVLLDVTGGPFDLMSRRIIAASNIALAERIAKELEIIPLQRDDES
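Elevated IP1 in lysates lowers TR-FRET signal (665/620 ratio and 620 channel reported). Cells were CHO-M1, given carbachol (50 uM as added) plus 50mM LiCl, pH 7.4, 30 min, 37C; compounds titrated up to 46 uM; AC50 by Hill equation.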
HPGD inh: inhibitors of human 15-hydroxyprostaglandin dehydrogenase (HPGD). 4.3% of 150,000 active. purified HPGD, NADH fluorescence kinetic, PGE2 substrate. Potency, µM, inactives show at the top dose activity change, negative = inhibition, most hits filed as inhibitors; further: potency means the concentration at half of the fitted maximal effect
Target sequence (P15428 whole entry, looked up): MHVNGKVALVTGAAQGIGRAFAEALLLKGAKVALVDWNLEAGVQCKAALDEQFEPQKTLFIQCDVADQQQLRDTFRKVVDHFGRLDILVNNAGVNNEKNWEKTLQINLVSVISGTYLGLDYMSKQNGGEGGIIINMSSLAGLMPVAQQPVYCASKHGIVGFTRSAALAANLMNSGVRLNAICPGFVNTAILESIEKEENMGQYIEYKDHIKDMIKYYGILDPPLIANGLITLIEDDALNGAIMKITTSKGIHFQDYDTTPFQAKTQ
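NADH formation kinetics: reaction with 30 uM PGE2 and 1 mM NAD+ (final), 20 nM enzyme, Tris-HCl pH 8 with Tween 20, after 15 min compound preincubation at room temperature. Fluorescence change, last versus first of five reads.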
PNC inhibitor: blocks assembly of the perinucleolar compartment. PC3M PTB-GFP, PNC prevalence imaging, 16 h; hits give low values. activity change (PNC), negative = inhibition, % at 10 µM. 3.1% of 140,000 active;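 active means readout at or below -70, meaning at least 70% loss of cells showing the perinucleolar compartment, a nuclear body marking cancer cells; inconclusive means readout between -30 and a set limit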;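 further: plate controls were DMSO wells for no effect and camptothecin positive control wells for full effect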
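Compounds are pinned in duplicate onto adhered PC3M cells stably expressing GFP-tagged PTB and incubated 16 h at 37 C. Cells are then fixed, nuclei stained with Hoechst, and PNC-positive cells counted.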
KinaseGlo FLuc: blocks Kinase-Glo luciferase, a counter-screen artifact | Kinase-Glo luciferase, ATP luminescence, 8 min | 0.28% of 200,000 active | Q27757 | Potency, µM (highest dose often 38.3 µM), without a hit: top-dose activity change, negative = inhibition, most hits filed as inhibitors; active means well fitted inhibition curve with a large enough effect; inconclusive means small, poorly fitted or top-dose-only effect; further: potency means the concentration at half of the fitted maximal effect; nearly all actives have a fitted effect of over 60% in size
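Kinase-Glo luciferase light output from ATP and luciferin was measured with 10 uM ATP, within the enzyme's linear range. Buffer: 50 mM imidazole pH 7.2, 50 mM KCl, 7 mM MgCl2, 0.01% Tween 20, 0.05% BSA; luminescence read after 8 min at ambient temperature.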
ALDH1A1 block: blocks purified human ALDH1A1 activity. Purified ALDH1A1, NADH fluorescence, propionaldehyde substrate. Potency, µM (top dose mostly 75.3 µM), for the others: at the highest dose activity, negative = inhibition, usual class: inhibitors. 7.3% of 220,000 active. AID 1030;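 further: potency means the concentration at half of the fitted maximal effect; plate controls were no enzyme wells and a reference inhibitor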
Lamin A splicing: changes lamin A minigene splicing in HeLa cells | HeLa LMNA splicing GFP/RFP minigene ratio, 48 h | Potency, µM (series often up to 46.1 µM), inactives show at the highest dose ratio change, negative = inhibition, actives largely listed as inhibitors | 0.01% of 200,000 active; active means well fitted inhibition curve with a large enough effect in the signal ratio, with a control signal flat, not every such curve was filed as active; inconclusive means small, poorly fitted or top-dose-only effect, or effect the other way, or a change in a side signal; the % refers to the signal ratio; further: potency means the concentration at half of the fitted maximal effect
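S3 HeLa stable clones carrying a lamin A-EGFP splicing minigene plus DsRed2 were seeded at 600 cells/well in Opti-MEM with 2% FBS, pin-dosed and incubated 48 h at 37°C. Acumen cytometry (488 nm) gave the GFP/RFP total-intensity ratio.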
* = called active by the depositor; ? = inconclusive; · = no result shown; [ ] = remark or other dose. The list is not random: actives were taken first. Their share in the collection is about 10%. Unless noted, the call rests on the fitted dose curve; in most records, active means well fitted inhibition curve with a large enough effect (not every such curve was filed as active); inconclusive means small, poorly fitted or top-dose-only effect, or another doubt; inactive means no such curve, though single readings can be large or run the other way. Unless noted, on the % scale 0 is the no-effect control and ±100 the full control effect.

SMILES	IMPase inh	HPGD inh	PNC inhibitor	KinaseGlo FLuc	ALDH1A1 block	Lamin A splicing
COc1ccc(-c2cn3nc(N4CCCC(C(=O)NCc5ccccc5OC)C4)sc3n2)cc1 (stereo not given)	·	·	·	·	·	-4%[46 µM]
Cc1nc2cc(C(=O)OCC(=O)Nc3ccc(C#N)cc3)ccc2n1-c1ccccc1	·	?	?	-4%	-2%	6%
Cc1nc(Nc2ccccc2)c2nc(-c3ccccc3)n(CCCN3CCCCC3C)c2n1 (stereo not given)	·	-10%	·	-1%	-9%	·
COc1ccc(C=Nc2c(O)ccc3ccccc23)cc1OC	·	-25%	·	-2%[7.66 µM]	?	·
CC/C(=N/Nc1ccccc1C)c1cnnc(SC)n1	·	-22%	16	-7%	7.9µM*	?
O=C(CCNc1ccc(Cl)cc1)c1cccs1	-20	-11%	?	1%	3.2µM*	?
O=C1C2C3C=CC(C3)C2C(=O)N1c1ccccc1 (stereo not given)	-6	-14%	-15	-3%	-1%	?
CCOC(=O)/C(C#N)=C1/C=CN(c2ccc(C)cc2)C=N1	-9	-22%	29	-4%	?	4%
O=[N+]([O-])C(=C1Nc2ccccc2N1)/C(Cl)=C(/Cl)Br	·	-7%	-20	-3%	24µM*	4%
Cc1ccc(N(NC(=O)C(O)(c2ccccc2)c2ccccc2)C(=O)CCl)cc1	·	11µM*	30	0%	?	7%
O=C(N/N=C/c1cc(Cl)ccc1O)c1ccccc1Br	·	·	·	·	-9%	·
COc1ccc(/C=C2\OC(=S)N(C)C2=O)cc1	10	-9%	1	-2%	20µM*	?
O=C(CSc1nnc(CNC(=O)c2c(F)cccc2Cl)o1)Nc1ccc2c(c1)OCCO2	2	-7%	?	-2%	18µM*	5%
CC(C)NS(=O)(=O)c1ccc(NC(=S)NC(=O)c2ccc(-c3ccccc3)cc2)cc1	-1	-16%	5	-1%	11µM*	16%
CC1=C(C(N)=O)C(c2cccc(F)c2)n2nc(SCc3ccccc3)nc2N1 (stereo not given)	·	·	·	·	·	21%[46 µM]
CC(Oc1ccccc1Cl)C(=O)/C=C/N(C)C (stereo not given)	5	14µM*	-16	-1%	-3%	-4%
COCc1nnc(NC(=O)CSc2ccc(C)cc2)s1	-1	28µM*	19	5%	20µM*	-11%
COc1ccccc1NC(=S)c1ccccc1	·	22µM*	-27	1%	28µM*	-4%
O=C1N=C(N2CCc3ccccc3C2)S/C1=C\c1cccc(O)c1	·	5µM*	6	-1%	2.5µM*	-23%
COc1cccc(C2CC(=O)Nc3c2c(=O)nc2c(C)cccn32)c1OC (stereo not given)	·	·	·	·	·	4%[46 µM]
C/C(=N\NC(=O)COc1ccc(C)cc1[N+](=O)[O-])c1cccs1	·	·	·	1%	14µM*	?
Nc1ccc(N2CCOCC2)c(S(=O)(=O)Nc2cc(Cl)ccc2Cl)c1	·	·	·	2%	-4%	·
S=c1[nH]nc(Cc2ccccc2)n1-c1ccccc1	3	?	40	-1%	?	-6%
COc1ccc(-n2c(=O)cnc3cnc(N4CCN(C)CC4)nc32)cc1	·	·	·	·	20%	-12%
CCc1ccc(NC(=O)Cn2c(=O)ccc3cc(S(=O)(=O)N4CCCC4)ccc32)cc1	·	·	·	·	·	12%[46 µM]
SMILES	IMPase inh	HPGD inh	PNC inhibitor	KinaseGlo FLuc	ALDH1A1 block	Lamin A splicing
CCOC(=O)c1ccc2c(c1)C1C=CCC1C(C(=O)O)N2 (stereo not given)	6	16µM*	-19	-15%	18µM*	1%
O=C(CNC(=O)c1ccc(Cl)cc1)OCc1cc(=O)n2nc(C3CCCCC3)sc2n1	·	·	·	·	·	1%[46 µM]
NC(=S)N1OC[C@@H]2COc3ccc4ccccc4c3[C@@H]21	·	·	·	3%	13µM*	·
N[C@](CC1c2ccccc2Oc2ccccc21)(C(=O)O)[C@@H]1C[C@@H]1C(=O)O	-2	-15%	·	2%	1%	·
CC(=O)Nc1ccc(S(=O)(=O)N2CCN(S(=O)(=O)N3CCCCC3)CC2)cc1	·	·	·	·	10%	·
COCCCNC(=O)c1ccc(N2CCOCC2)c(NS(=O)(=O)c2ccc(OC)cc2)c1	5	-7%	-13	18%	?	-6%
